Reference: PubChem BioAssay (NCI)
Compounds without any hit were thinned out: in the full panel of roughly 79,000, 15% have a hit. The source made the active and inactive calls. Cut-off read from the data, not from the text of the source: active = growth inhibition above about 70%; inactive = the rest.

Tests used:
[1] = NCI Yeast Anticancer Drug Screen. Data for the rad52 strain (AID 147);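 note: 0% = growth of vehicle-treated control cultures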; conditions: S. cerevisiae rad52 mutant growth inhibition, stronger effect = higher value
How it was run: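 Read-out: growth inhibition versus vehicle-treated controls. Cells were a DNA repair-deficient yeast strain treated with compounds.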

[2] = NCI Yeast Anticancer Drug Screen. Data for the wt1 strain (AID 149);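 note: 0% = growth of vehicle-treated wt1 cultures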; conditions: S. cerevisiae wt1 strain (SPY 50644) growth inhibition, stronger effect = higher value
How it was run: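 Yeast wt1 strain exposed to compounds; growth inhibition measured relative to vehicle-treated controls.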

[3] = NCI Yeast Anticancer Drug Screen. Data for the rad50EPP+ strain (AID 151);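 note: 0% = growth of vehicle-treated control cultures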; conditions: S. cerevisiae rad50 mutant strain, stronger effect = higher value
How it was run: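 Growth inhibition read against vehicle controls in rad50EPP+ yeast, a strain altered in DNA damage repair, after compound exposure.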

[4] = NCI Yeast Anticancer Drug Screen. Data for the rad50 strain (AID 155);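 note: 0% = growth of vehicle-only cultures of the same strain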; conditions: S. cerevisiae rad50 strain growth inhibition, stronger effect = higher value
How it was run: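 Yeast carrying a defined DNA repair defect were exposed to test compounds, and growth was compared with vehicle-treated controls to give percent inhibition.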

[5] = NCI Yeast Anticancer Drug Screen. Data for the mec2-1 strain (AID 157); conditions: S. cerevisiae mec2-1 strain, stronger effect = higher value
How it was run: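 Yeast mec2-1 mutant treated with compound. Readout: growth inhibition vs vehicle controls.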

[6] = NCI Yeast Anticancer Drug Screen. Data for the rad14 strain (AID 159);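 note: 0% = growth of vehicle-treated control cultures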; conditions: S. cerevisiae rad14 strain growth inhibition, stronger effect = higher value
How it was run: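 Yeast cells carrying a defined DNA-repair defect were exposed to compounds, and growth inhibition was calculated relative to vehicle-treated control cultures.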

[7] = NCI Yeast Anticancer Drug Screen. Data for the sgs1 mgt1 strain (AID 161);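 note: 0% = growth of cultures given vehicle only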; conditions: S. cerevisiae sgs1 mgt1 strain, stronger effect = higher value
How it was run: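 Read-out: growth inhibition vs vehicle controls. Cells: mutant yeast strain deficient in DNA damage repair.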

[8] = NCI Yeast Anticancer Drug Screen. Data for the CLN2oe strain (AID 163);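 note: 0% = growth of vehicle-only control cultures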; conditions: S. cerevisiae CLN2oe strain, stronger effect = higher value
How it was run: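 Read-out: yeast growth inhibition, expressed relative to vehicle-only controls. The strain bears an engineered cell-cycle alteration.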

[9] = NCI Yeast Anticancer Drug Screen. Data for the cln2 rad14 strain (AID 165);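 note: 0% = growth equal to vehicle treated cultures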; conditions: S. cerevisiae cln2 rad14 strain, stronger effect = higher value
How it was run: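 cln2 rad14 yeast strain; compound exposure; growth inhibition read vs vehicle controls.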

[10] = NCI Yeast Anticancer Drug Screen. Data for the bub3 strain (AID 167); conditions: S. cerevisiae bub3 mutant strain, stronger effect = higher value
How it was run: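 Compounds were applied to a genetically altered yeast strain carrying a cell-cycle control defect. Growth inhibition was scored against vehicle-treated controls.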

[11] = NCI Yeast Anticancer Drug Screen. Data for the wt2 strain (AID 169);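 note: 0% = growth of vehicle-treated yeast cultures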; conditions: S. cerevisiae wt2 strain growth inhibition, stronger effect = higher value
How it was run: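 Read-out: growth inhibition versus vehicle-treated control cultures after compound exposure of the yeast strain.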

[12] = NCI Yeast Anticancer Drug Screen. Data for the mlh1 strain (AID 171);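 note: 0% = growth of vehicle-treated control cultures of the same strain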; conditions: S. cerevisiae mlh1 strain growth inhibition, stronger effect = higher value
How it was run: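 Read-out: growth inhibition versus vehicle controls. Strain: engineered yeast with a defined DNA repair or cell cycle defect, compound-treated.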

[13] = NCI Yeast Anticancer Drug Screen. Data for the sgs1 strain (AID 173);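 note: 0% = growth of vehicle-only control cultures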; conditions: S. cerevisiae sgs1 mutant, stronger effect = higher value
How it was run: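 Read-out: yeast growth inhibition relative to vehicle controls, following compound exposure of a strain with a defined DNA repair/cell cycle alteration.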

[14] = NCI Yeast Anticancer Drug Screen. Data for the mlh1 rad18 strain (AID 175); conditions: S. cerevisiae mlh1 rad18 strain growth inhibition, stronger effect = higher value
How it was run: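 Yeast w/ defined DNA-repair lesions; compound exposure; growth vs vehicle controls → % inhibition.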

[15] = NCI Yeast Anticancer Drug Screen. Data for the rad18 strain (AID 177); conditions: S. cerevisiae rad18 mutant growth inhibition, stronger effect = higher value
How it was run: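 Readout: growth inhibition vs vehicle controls. Cells: genetically altered yeast strain, DNA repair defect.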

[16] = at 5.0 µM (retest, dose inferred, filed as 0.5)
[17] = at 50.0 µM (retest, dose inferred, filed as 5.0)

Measured: growth inhibition

CCCCCCCCCCCCCCCCNC(=O)/C(=C\c1ccc(Cl)c(Cl)c1)NC(=O)c1ccccc1
active: [1]; at 100.0 µM 77% | [3]; at 100.0 µM 74% | [4]; [17] 75% | [4]; at 50.0 µM 93.2% | [5]; at 50.0 µM 94.2% | [10]; at 50.0 µM 88.8% | [10]; at 100.0 µM 87% | [14]; at 50.0 µM 89.2%
inactive: [1]; at 1.2 µM 21% | [1]; at 3.7 µM 8% | [1]; at 11.0 µM 18% | [1]; at 33.0 µM 11% | [2]; at 1.2 µM -41% | [2]; at 3.7 µM -2% | [2]; at 11.0 µM -4% | [2]; at 33.0 µM -6% | [2]; at 100.0 µM 9% | [3]; at 1.2 µM 2% | [3]; at 3.7 µM 6% | [3]; at 11.0 µM 6% | [3]; at 33.0 µM 34% | [4]; at 1.2 µM -2% | [4]; at 3.7 µM 0% | [4]; [16] 14% | [4]; at 11.0 µM -2% | [4]; at 33.0 µM -4% | [4]; at 100.0 µM 49% | [5]; at 1.2 µM 11% | [5]; at 3.7 µM -5% | [5]; [16] 8% | [5]; at 11.0 µM -7% | [5]; at 33.0 µM -2% | [5]; [17] 29% | [5]; at 100.0 µM 33% | [6]; at 1.2 µM -1% | [6]; at 3.7 µM 0% | [6]; at 11.0 µM -4% | [6]; at 33.0 µM 4% | [6]; at 100.0 µM 43% | [7]; [16] -5% | [7]; [17] 13% | [7]; at 50.0 µM 55% | [8]; at 1.2 µM -11% | [8]; at 3.7 µM -7% | [8]; at 11.0 µM -6% | [8]; at 33.0 µM -13% | [8]; at 100.0 µM 52% | [9]; [16] 46% | [9]; [17] -10% | [9]; at 50.0 µM 59.2% | [10]; at 1.2 µM -3% | [10]; at 3.7 µM -4% | [10]; [16] 3% | [10]; at 11.0 µM -6% | [10]; at 33.0 µM -7% | [10]; [17] 43% | [11]; at 1.2 µM 0% | [11]; at 3.7 µM 1% | [11]; at 11.0 µM 0% | [11]; at 33.0 µM 5% | [11]; at 100.0 µM 69% | [12]; at 1.2 µM 0% | [12]; at 3.7 µM -1% | [12]; at 11.0 µM -3% | [12]; at 33.0 µM -5% | [12]; at 100.0 µM 47% | [13]; at 1.2 µM 2% | [13]; at 3.7 µM 5% | [13]; at 11.0 µM 5% | [13]; at 33.0 µM 14% | [13]; at 100.0 µM 49% | [14]; [16] 10% | [14]; [17] 31% | [15]; at 1.2 µM 7% | [15]; at 3.7 µM 7% | [15]; at 11.0 µM 26% | [15]; at 33.0 µM 24% | [15]; at 100.0 µM 67%
